# Source: PubChem BioAssay AID430 (Sanford-Burnham Center for Chemical Genomics, 2006)
# The whole screen tested about 63,000 compounds, of which about 1,100 (1.7%) were called active. This excerpt belongs to a sample that is enriched for actives. Entries with a potency or affinity are not part of this list. Unmarked numbers belong to inactive results. No stated cut-off is given here; in the data, active means cytotoxicity above about 50%; inactive means the rest.
# Assay: HPDE-C7 pancreatic duct cell viability loss – fluorescence, HTS (AID 430);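 further: cells exposed to compound for 48 hours before viability readout; 0% = vehicle and 100% = reference cytotoxic drug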
# Conditions: HPDE-C7 pancreatic duct cells viability, at 10 µM, hits give high values
row,Structure (SMILES),cytotoxicity
1,Cc1ccc(C(=O)c2coc3ccc(O)c(CN4CCN(C)CC4)c23)cc1,-5.9%
2,COc1ccc(CN2CCN(C(=O)c3cc(OC)c(OC)c(OC)c3)CC2)cc1OC,-11.1%
3,COc1ccc(CNC(=O)C2CCCN2S(=O)(=O)c2ccc(C)cc2)cc1 (stereo not given),9.7%
4,CCOC(=O)N1CCN(S(=O)(=O)c2ccc(C(=O)Nc3ccc(F)cc3F)cc2)CC1,58% (active)
5,Cc1ccc(-c2cc(-c3cccc(F)c3)n[nH]2)c(O)c1,2.1%
6,CCOCc1nnc(NC(=O)CSCc2ccccc2)s1,-3.4%
7,NC(=O)C(F)(F)C12OC3C4C5CC(C6C5C3C61)C42 (stereo not given),-3.7%
8,O=C1CC(N2CCN(C3CC(=O)N(CCc4ccccc4)C3=O)CC2)C(=O)N1CCc1ccccc1 (stereo not given),-9.9%
9,N#CC1=C(SCC(=O)NC23CC4CC(CC(C4)C2)C3)NC(=O)C(C#N)C12CCCCC2 (stereo not given),49.7%
10,Cc1cccc2sc(NC(=O)CN(C)S(=O)(=O)c3cccs3)nc12,14.9%
11,CCSc1nsc(SCC)c1C(N)=O,-6.7%
12,CCn1c(=O)cc(SCC(=O)NCc2ccco2)c2ccccc21,62.1% (active)
13,Cc1csc(NC(=O)c2c(O)c3cccc4c3n(c2=O)CCC4)n1,-11.1%
14,CCCc1nc2sc3c(SCC(=O)NCc4ccco4)ncnc3c2c2c1CCC2,59% (active)
15,Cc1ccc(-c2cc(-c3ccc(Cl)cc3)c(C#N)c(N)n2)o1,64.4% (active)
16,O=C(CCc1nc2ccccc2[nH]1)Nc1ccccc1,-8.6%
17,Cc1ccc(NC(=O)CSC2=C(C#N)C(c3ccco3)C3=C(CCCC3=O)N2)cc1 (stereo not given),3.5%
18,O=C(NCc1ccc(F)cc1)c1noc2c1CCCC2,-10.3%
19,Cc1cc(C)c2[nH]c(=O)c(CN(Cc3ccco3)C(=O)C3CCCO3)cc2c1 (stereo not given),-9.6%
20,O=C1c2ccccc2NC(c2ccc(F)cc2)N1Cc1ccco1 (stereo not given),1.1%

row,Structure (SMILES),cytotoxicity
1,COc1cccc(-c2nnc(NC(C)=O)o2)c1,7.6%
2,O=C(COC(=O)CCOc1ccccc1)Nc1ccc(Cl)cn1,0.1%
3,CC(=O)c1c(C)cc(C)c(CSc2nc(C)cc(=O)[nH]2)c1C,51.3% (active)
4,c1ccc(-c2ccc(-c3nc(-c4ccccn4)no3)cc2)cc1,-4.1%
5,CCOc1ccccc1NC(=O)CN(c1ccc(C)cc1)S(=O)(=O)c1c(C)noc1C,-19.7%
6,CC1(C)Nc2ccc(O)cc2-c2c1ssc2=S,67.4% (active)
7,CCCOC(=O)C1C2C=CC3(CN(c4ccc(Cl)c(F)c4)C(=O)C13)O2 (stereo not given),-15.1%
8,CCCCn1c2nc3ccccc3nc2c2c(=O)n(C(C)CC)cnc21 (stereo not given),-10.4%
9,COc1ccc(NC(=O)N2CCCC2)cc1OC,-16.9%
10,CCOC(=O)c1[nH]c2ccc(OCC)cc2c1NC(=O)CN1CCN(c2ccccn2)CC1,8.8%
11,N#CC(C#N)=c1ccc2c(c1)N1C3=C(CCCC3)CC3CCCCC31N=2 (stereo not given),72% (active)
12,CC(C)Cn1c(N)c(C(=O)NCCN2CCOCC2)c2nc3ccccc3nc21,-16.3%
13,CN1CCN(CC#CC2(O)CCCCC2)CC1,-31.9%
14,CCSc1nnc(NC(=O)c2cnccn2)s1,-7%
15,CC(C)Oc1ccccc1C1CC(=O)Nc2cc3c(cc21)OCO3 (stereo not given),39.1%
16,COC(=O)c1c(C)n(-c2ccccc2)c2ccc(O)cc12,11.1%
17,O=C(Oc1ccc2c(c1)OCO2)c1ccncc1,10.6%
18,COc1ccc(-c2noc(C)c2-c2ccc3ccccc3n2)c(O)c1,48.2%
19,CCOC(=O)C1CCCN(CCCc2ccccc2)C1 (stereo not given),-2.8%
20,C=COC(=O)CSc1nc(-c2cccs2)ccc1C#N,26.7%

row,Structure (SMILES),cytotoxicity
1,O=C(O)CCC(=O)c1ccc2c(c1)OCCO2,0%
2,CCOC(=O)C(C)Sc1nc(-c2cccs2)ccc1C#N (stereo not given),59.2% (active)
3,CCN(C(=O)c1ccc(C(C)(C)C)cc1)c1nnc(Cn2nnc3ccccc32)s1,81.9% (active)
4,CCCn1c(C)cc(=O)c2cc(NC(=O)c3ccccn3)ccc21,16.1%
5,O=C(COC(=O)C1(c2ccccc2F)CCCC1)NC1CCS(=O)(=O)C1 (stereo not given),-14.8%
6,CCOc1ccc(C(=O)COC(=O)CC)cc1,-1.4%
7,Cc1nc2ccc(C(=O)c3ccccc3)cc2[nH]1,-13.6%
8,O=C(CN(Cc1ccco1)C(=O)CNS(=O)(=O)c1ccc(F)cc1)NCc1ccc(F)cc1,-4%
9,CCCCn1c(NC(=O)c2ccc(F)cc2)c(C#N)c2nc3ccccc3nc21,73.6% (active)
10,CC1(C)CC(=O)C2=C(C1)NC(Nc1nc3ccccc3o1)=NC21CCCC1,-16.5%
11,CCn1c2ccccc2c2cc(C3C(C#N)=C(N)OC4=C3C(=O)CC(C)(C)C4)ccc21 (stereo not given),-26.8%
12,O=C(CSc1ncc(-c2ccc(F)cc2)n1Cc1ccco1)Nc1ccc2c(c1)OCO2,72.6% (active)
13,COc1cccc(-c2nnc(NC(=O)c3ccc(S(=O)(=O)N4CC(C)OC(C)C4)cc3)o2)c1 (stereo not given),-5.9%
14,CCCCOC(=O)c1ccc(NC(=O)c2ccoc2C)cc1,3.4%
15,C[C@]12CC[C@@H]3c4ccc(O)cc4CC[C@H]3[C@@H]1CCC2=O,12.1%
16,N#Cc1cc2sc3nnc(-c4ccncc4)n3c2cc1C#N,-14.9%
17,Cn1c(Cn2c(=O)sc3ccccc32)nnc1SCC(=O)Nc1ccc(F)cc1,-7.1%
18,N#Cc1c(N2CCN(C(=O)c3ccco3)CC2)nc(-c2ccccc2)c2c1CCCC2,9.1%
19,CCOc1cc(Br)c(C(=O)O)cc1OCC,-2.5%
20,CC(C)c1nnc(NC(=O)CCC(=O)Nc2ccc(F)cc2)s1,6.6%
